CYP2C9 inhib = inhibitors of human CYP2C9; P11712; CYP2C9 Supersomes, luciferin-H conversion, luminescence; inhibition, % at 5 µM; 96,000 tested, 20% active; AID 777;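 active means blocking of liver enzyme CYP2C9 beyond about 50% at 5 µM, limit read from the data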
PostGolgi ctrl = growth of the yeast control strain, post-Golgi counter-screen; efflux-deficient yeast background strain, growth absorbance A615, 16 h; 98,000 tested, 5% active; inhibition, % at 10 µM; AID 738
CYP2C19 inhib = blocks human cytochrome P450 2C19. CYP2C19 Supersomes, luciferin-H EGE luminescence, 30 min. inhibition, % at 5 µM. 96,000 tested, 21% active. AID 778;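 active means CYP2C19 inhibition above a set limit at 5 µM in the primary screen, cut at about 50% in these data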;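 further: plate controls were negative control wells for no effect and 2.5 mM tranylcypromine positive control for full effect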
Target sequence (P33261 whole entry, looked up): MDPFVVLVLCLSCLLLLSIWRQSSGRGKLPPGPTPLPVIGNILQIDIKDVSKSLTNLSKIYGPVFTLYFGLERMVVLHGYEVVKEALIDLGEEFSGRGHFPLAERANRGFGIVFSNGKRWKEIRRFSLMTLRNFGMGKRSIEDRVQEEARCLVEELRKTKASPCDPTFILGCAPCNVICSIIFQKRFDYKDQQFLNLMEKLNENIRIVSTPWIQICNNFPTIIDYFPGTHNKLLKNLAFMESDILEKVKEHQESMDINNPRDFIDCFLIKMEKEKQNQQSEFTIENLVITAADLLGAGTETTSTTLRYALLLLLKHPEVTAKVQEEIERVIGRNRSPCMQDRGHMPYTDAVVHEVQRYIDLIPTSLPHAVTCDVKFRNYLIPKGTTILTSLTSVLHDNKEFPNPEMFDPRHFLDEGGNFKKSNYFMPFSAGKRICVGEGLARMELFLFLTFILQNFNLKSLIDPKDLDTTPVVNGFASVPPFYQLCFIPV
CYP2C9 activ = increases human cytochrome P450 2C9 activity; recombinant CYP2C9, luciferin-H conversion, luminescence; stronger effect = higher value; factor 1 = untreated enzyme, 0 = blocked; activation factor at 5 µM; 96,000 tested, 1.4% active;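 active means activation factor of 2 or more for CYP2C9 at a 5 µM dose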;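 further: 0 = sulfaphenazole-blocked wells and 1 = vehicle-only wells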
CYP2C19 activ = activators of human cytochrome P450 2C19; P33261; recombinant CYP2C19, luciferin-H EGE luminescence; stronger effect = higher value; 0 = fully inhibited enzyme, 1 = untreated enzyme; activation factor at 5 µM; 96,000 tested, under 10 active; AID 1025;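 active means activation factor of at least 2 at 5 µM in the primary screen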;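 further: 0 = wells with 2.5 mM tranylcypromine and 1 = vehicle-only wells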
PostGolgi yeast = growth inhibition of a yeast mutant, post-Golgi transport screen; 98,000 tested, 0.9% active; post-Golgi transport phenotypic cell assay; AID 739; inhibition, % at 10 µM;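 further: yeast cells grown in 1536-well plates; yeast grown about 18 h at 30C before absorbance read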
* marks the source's active call; other numbers are inactive results; . = not tested or not shown. Compounds with a hit are over-represented: about 32% of the library has one in this group of screens. Unless noted, no stated cut-off is given here; in the data, active means inhibition above about 30%; inactive means the rest.

SMILES	CYP2C9 inhib	PostGolgi ctrl	CYP2C19 inhib	CYP2C9 activ	CYP2C19 activ	PostGolgi yeast
COc1ccc(-c2cnn(-c3ccccc3)c2N)cc1OC	-120	10	30	2.2*	0.7	-2
O=c1cc2c(nn1Cc1ccccc1Cl)-c1ccccc1CC2	94*	43*	95*	0.1	0	14
CCn1c(SCC(=O)N/N=C/C=C\c2ccccc2[N+](=O)[O-])nc2ccccc21	-51	-7	-5	1.5	1	-10
CCCS(=O)(=O)N1CCCC(C(=O)NCCCN(CC)c2cccc(C)c2)C1 (configuration not stated)	14	31*	18	0.9	0.8	13
Cc1coc2cc3oc(=O)c4c(c3cc12)CCCC4	74*	8	28	0.3	0.7	-11
CCOC(=O)Cc1csc(NC(=O)CCN2C(=O)c3ccccc3C2=O)n1	76*	-5	69*	0.2	0.3	24
Cc1cc(NC(=O)CSc2nc3ccccc3c(=O)n2CCCC(=O)NCc2ccco2)n[nH]1	71*	-2	84*	0.3	0.2	-1
Cc1cccc(C(=O)NC(=S)Nc2ccc(S(=O)(=O)N(C)c3ccccc3)cc2)c1	66*	7	31	0.3	0.7	4
Cc1ccc(-c2nnc(SCc3ccccc3F)o2)cc1	-2	20	2	1	1	-4
Fc1ccc(N2CCN(c3ccc4c(C(F)(F)F)cc(C(F)(F)F)nc4n3)CC2)cc1	-40	75*	21	1.4	0.8	14
COC(=O)c1c(NC(C)=O)sc2c1CCCC2	4	-6	-5	1	1.1	-5
CC(=O)c1cn(CC(=O)Nc2ccccc2)c2ccccc12	41	-5	49	0.6	0.5	-9
CCN(CC)C(=O)c1cccc(-c2ccc(OC)cc2)c1	45	4	69*	0.6	0.3	-18
O=C(Cn1cnc2ccccc21)OCC(=O)N1CCc2ccccc2C1	7	4	5	0.9	0.9	3
O=C(O)CSc1cnc2ccccc2n1	2	1	16	1	0.8	3
COc1ccc(/C=C2\SC(c3ccc(C)cc3)=NC2=O)cc1OC	25	9	11	0.7	0.9	-7
COc1ccc(-n2c(Cc3cccn3C)nnc2SCC(=O)N2CCCc3ccccc32)cc1	2	0	36	1	0.6	-3
O=C(NCCc1c[nH]c2ccccc12)C(F)(F)F	3	5	30	1	0.7	-2
COc1ccc(/C(N)=N/OC(=O)CSc2ccc(C)cc2)cc1	-16	-2	25	1.2	0.7	-6
O=C(NCCCCCCNC(=O)N1CCCCCC1)N1CCCCCC1	7	6	1	0.9	1	1
Cn1c(Sc2ccc(C(F)(F)F)cc2[N+](=O)[O-])nnc1-c1ccccc1	-100	2	34	2*	0.7	-5
Cc1ccc(S(=O)(=O)c2c(N)n(NC(=O)C3CC3)c3nc4ccccc4nc23)cc1	33	7	-16	0.7	1.2	5
Cc1ccc(S(=O)(=O)N2CCCC2)cc1S(=O)(=O)N1CCCC1	-16	18	52*	1.2	0.5	-3
COc1ccc(N/C(=C(/C(Cl)=C(Cl)Cl)[N+](=O)[O-])n2nnc3ccccc32)cc1OC	26	6	10	0.7	0.9	-3
CC1CN(C(=O)c2cccc(C(=O)N3CC(C)OC(C)C3)c2)CC(C)O1 (configuration not stated)	20	5	8	0.8	0.9	19
SMILES	CYP2C9 inhib	PostGolgi ctrl	CYP2C19 inhib	CYP2C9 activ	CYP2C19 activ	PostGolgi yeast
O=C(Nc1ccc(N2CCOCC2)c(Cl)c1)c1ccccc1F	2	-1	0	1	1	6
COC(=O)Cc1cc(=O)n2[nH]c(C(F)(F)F)nc2n1	15	6	33	0.9	0.7	3
CCOC(=O)c1sc(N/N=C/c2cccc(C)c2)nc1C	29	38*	5	0.7	0.9	2
O=C(CN(Cc1cccs1)C(=O)CCC(=O)Nc1nccs1)NCc1ccccc1	64*	-1	78*	0.4	0.2	4
COc1ccccc1-c1cc(C(=O)Nc2cc(C)nn2-c2ccccc2)no1	-17	-6	-12	1.2	1.1	7
Cc1nnc(NC(=O)CSc2nc3c(c(=O)n2C)SC(C)C3)s1 (configuration not stated)	22	-1	-3	0.8	1	1
Cc1cccc(NC(=O)CSc2nnc(-c3ccccc3)n2N)c1C	47	-6	55*	0.5	0.5	0
O=C(NCCN1CCOCC1)c1cc2sccc2n1Cc1ccc(F)cc1	27	2	31	0.7	0.7	0
O=C1N(Cc2ccccc2)CCCC12CCCN(Cc1ccccc1)C2=O	-4	2	35	1	0.7	6
NC(=O)c1cc(Br)cc2c3c([nH]c12)CCCC3	15	78*	3	0.9	1	5
COc1ccc(-c2cc(CNC(=O)CN3CCN(C)CC3)on2)cc1	-11	-7	-3	1.1	1	-3
O=C1c2[nH]nc(-c3ccccc3O)c2C(c2ccc(F)cc2)N1Cc1ccco1 (configuration not stated)	97*	15	84*	0	0.2	-3
COc1ccc(NC(=O)CSc2nc3ccccc3c(=O)n2CCC(=O)N2CCCCC2)cc1	.	1	.	.	.	-11
CCC(=O)Nc1nc2nc(C)cc(=O)n2[nH]1	-3	2	3	1	1	1
CC(C)(C)c1ccc2c(c1)N(CC(=O)O)C(=O)CO2	3	-2	2	1	1	1
CN=Cc1sc2ccccc2c1O	5	13	5	0.9	0.9	-5
COc1ccccc1N1CCN(C(=O)CSc2nnc3n2C(C)(C)Cc2ccccc2-3)CC1	38	9	92*	0.6	0.1	-14
COc1ccccc1/C=C/C=N/N1CCN(c2ccccn2)CC1	-61	8	45	1.6	0.6	-7
Cc1ccc(C(=O)N2CCN(c3ccc(NC(=O)c4cccnc4)cc3)CC2)cc1	74*	0	35	0.3	0.7	2
COC(=O)c1c(NC(=O)CC2SCC(C(=O)OC)NC2=O)sc2c1CCCC2 (configuration not stated)	-124	4	69*	2.2*	0.3	-7
COc1ccc(OCC(=O)Nc2cccc3cccnc23)cc1	-40	18	97*	1.4	0	-6
O=C1CCN(S(=O)(=O)c2ccccc2)C2CCCCC12 (configuration not stated)	36	0	94*	0.6	0.1	-13
CC(=O)c1cccc(Nc2nc(=O)c3cccnc3s2)c1	78*	11	74*	0.2	0.3	-2
COCCOc1cc(NC(=O)c2sccc2Oc2ccc([N+](=O)[O-])cc2F)c(Cl)cc1Cl	59*	13	19	0.4	0.8	22

Screens: PubChem, several laboratories
